According to PubChem BioAssay (NCATS):
Records with an inconclusive call do not appear. Where a call stands in place of a potency, no number is given. A number with no mark means an inactive call. Activity calls are given as the source filed them. Calls come from the whole dose curve; as a rule, active = well fitted inhibition curve with a large enough effect; inconclusive = small, poorly fitted or top-dose-only effect; inactive = flat fitted curve, though single readings scatter.

What was measured:
Experiment in all cases: qHTS profiling for inhibitors of Plasmodium falciparum proliferation (AID 504749); note: nearly all actives have a fitted effect of over 60% in size
CP201 = details: P. falciparum in erythrocytes, SYBR Green DNA, 72 h; series mostly up to 28.7 µM
How it was run: (§1)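 Readout was DNA-dye fluorescence from lysed cultures, ex 485/em 535 nm. Parasitized red cells had grown 72 h with compound; data scaled between 0.29 uM artemisinin and DMSO wells and corrected using vehicle-only plates.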

CP203 = details: P. falciparum in erythrocytes, SYBR Green DNA, 72 h; series mostly up to 28.7 µM
How it was run: as §1

CP215 = details: P. falciparum in erythrocytes, SYBR Green DNA, 72 h; series mostly up to 28.7 µM
How it was run: as §1

CP237 = details: P. falciparum in erythrocytes, SYBR Green DNA, 72 h; series mostly up to 28.7 µM
How it was run: as §1

CP247 = details: P. falciparum in erythrocytes, SYBR Green DNA, 72 h; series mostly up to 28.7 µM
How it was run: as §1

CP250 = details: P. falciparum in erythrocytes, SYBR Green DNA, 72 h; series mostly up to 12.8 µM
How it was run: as §1

CP260 = details: P. falciparum in erythrocytes, SYBR Green DNA, 72 h; series mostly up to 28.7 µM
How it was run: as §1

CP265 = details: P. falciparum in erythrocytes, SYBR Green DNA, 72 h; series mostly up to 12.8 µM
How it was run: as §1

CP268 = details: P. falciparum in erythrocytes, SYBR Green DNA, 72 h; series mostly up to 28.7 µM
How it was run: as §1

CP291 = details: P. falciparum in erythrocytes, SYBR Green DNA, 72 h; series mostly up to 28.7 µM
How it was run: as §1

CP335 = details: P. falciparum in erythrocytes, SYBR Green DNA, 72 h; series mostly up to 12.8 µM
How it was run: as §1

DIV14 = details: P. falciparum in erythrocytes, SYBR Green DNA, 72 h; series mostly up to 28.7 µM
How it was run: as §1

DIV17 = details: P. falciparum in erythrocytes, SYBR Green DNA, 72 h; series mostly up to 28.7 µM
How it was run: as §1

P93_24 = details: P. falciparum in erythrocytes, SYBR Green DNA, 72 h; series mostly up to 28.7 µM
How it was run: as §1

PC26 = details: P. falciparum in erythrocytes, SYBR Green DNA, 72 h; series mostly up to 28.7 µM
How it was run: as §1

TAB165 = details: P. falciparum in erythrocytes, SYBR Green DNA, 72 h; series mostly up to 28.7 µM
How it was run: as §1
Potency is the fitted concentration of half-maximal effect.

Structure (SMILES) | Potency (CP201) | Potency (CP203) | Potency (CP215) | Potency (CP237) | Potency (CP247) | Potency (CP250) | Potency (CP260) | Potency (CP265) | Potency (CP268) | Potency (CP291) | Potency (CP335) | Potency (DIV14) | Potency (DIV17) | Potency (P93_24) | Potency (PC26) | Potency (TAB165)
C[C@H]1CN(C2CCC(C#N)(c3ccc(F)cc3)CC2)CC[C@@]1(C(=O)O)c1ccccc1 (stereo partly specified) | inactive | inactive | inactive | inactive | inactive | inactive | inactive | inactive | inactive | inactive | inactive | inactive | inactive | inactive | inactive | inactive
CC[C@@H]1[C@@H]2C[C@H]3[C@H]4N(C)c5ccccc5[C@@]45C[C@@H]([C@@H]2[C@@H]5O)N3[C@H]1O | inactive | inactive |  |  | inactive | inactive | inactive | inactive | inactive | inactive | inactive |  |  |  | inactive | inactive
CC[C@@]1(c2ccc(N)cc2)CCC(=O)NC1=O | inactive | inactive | inactive | inactive | inactive | inactive | inactive | inactive | inactive | inactive | inactive | inactive | inactive | inactive | inactive | inactive
COc1ccc2c(c1OC)CN1CCc3cc4c(cc3[C@H]1C2)OCO4 |  |  | 2.03 µM (active) |  |  |  |  |  |  |  |  | 2.56 µM (active) | 4.55 µM (active) | 2.51 µM (active) |  | 
C[N+]1(C)[C@@H]2CC[C@H]1CC(OC(=O)[C@@H](CO)c1ccccc1)C2 (stereo partly specified) | inactive | inactive | inactive | inactive | inactive | inactive | inactive | inactive | inactive | inactive | inactive | inactive | inactive | inactive | inactive | inactive
CC1=C2[C@@H]3OC(=O)[C@@H](C)[C@@H]3CC[C@]2(C)C=CC1=O | inactive | inactive | inactive | inactive |  |  | inactive |  | inactive | inactive | inactive | inactive | inactive |  | inactive | 
C[C@H](NC(C)(C)C)C(=O)c1cccc(Cl)c1 | inactive | inactive | inactive |  |  | inactive | inactive |  | inactive | inactive |  | inactive |  | inactive | inactive | inactive
C[C@@]12CCC(=O)C=C1C=C[C@H]1[C@H]3CC[C@](O)(CCC(=O)O)[C@]3(C)CC[C@@H]12 | inactive | inactive | inactive | inactive | inactive | inactive |  | inactive | inactive | inactive | inactive | inactive |  |  |  | 
CNC[C@H](O)c1ccc(O)cc1 | inactive | inactive | inactive | inactive | inactive | inactive | inactive | inactive | inactive | inactive | inactive | inactive | inactive | inactive | inactive | inactive
CC(=O)OCC(=O)[C@@H]1CC[C@H]2[C@H]3CC[C@H]4C[C@@H](O)CC[C@]4(C)[C@@H]3C(=O)C[C@@]12C | inactive | inactive | inactive | inactive | inactive | inactive |  | inactive | inactive | inactive | inactive | inactive | inactive | inactive | inactive | inactive
C#CCN(C)[C@@H](C)Cc1ccccc1 | inactive | inactive | inactive | inactive | inactive |  |  | inactive | inactive | inactive | inactive |  | inactive | inactive | inactive | inactive
CN(C)C(=O)Oc1cc(OC(=O)N(C)C)cc([C@@H](O)CNC(C)(C)C)c1 | inactive | inactive | inactive | inactive | inactive | inactive | inactive | inactive | inactive | inactive | inactive | inactive | inactive | inactive | inactive | inactive
C[N+]1([O-])[C@@H]2CC[C@H]1CC(OC(=O)[C@@H](CO)c1ccccc1)C2 (stereo partly specified) |  | inactive | inactive | inactive | inactive | inactive | inactive | inactive | inactive | inactive | inactive | inactive | inactive | inactive | inactive | inactive
